Measured values from PubChem BioAssay AID1159580 (chemical genetic matrix, 2015).
About 2,000 (36%) of roughly 5,500 compounds were called active. Roughly 18% stayed inconclusive and do not appear here. Cut-off read from the data, not from the text of the source: active = normalized growth mostly below about 0.91 (no sharp cut-off); inconclusive = no clear call, values can overlap the other calls; inactive = mostly above about 0.92. This is one part of the list.

Assay: chemical genetic growth profiling, strain panel (AID 1159580);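 note: tested at 20 µM; growth read once vehicle control cultures reached saturation at 30 °C; 1 = growth at the plate median or of vehicle wells; lower values mean less growth of the strain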
Details: S. cerevisiae deletion strains, growth OD
[1] = locus YAL013W, strain DEP1, hits give low values
[2] = locus YBR229C, strain ROT2, hits give low values
[3] = locus YDL101C, strain DUN1, hits give low values
[4] = locus YDR150W, strain NUM1, hits give low values
[5] = locus YEL061C, strain CIN8, hits give low values
[6] = locus YGR078C, strain PAC10, hits give low values
[7] = locus YHR030C, strain SLT2, hits give low values
[8] = locus YHR087W, strain rtc3, hits give low values
[9] = locus YJR043C, strain POL32, hits give low values
[10] = locus YJR075W, strain HOC1, hits give low values
[11] = locus YLR039C, strain RIC1, hits give low values
[12] = locus YLR058C, strain SHM2 (second series), hits give low values
[13] = locus YLR085C, strain ARP6, hits give low values
[14] = locus YLR262C, strain YPT6, hits give low values
[15] = locus YML094W, strain GIM5, hits give low values
[16] = locus YMR219W, strain ESC1, hits give low values
[17] = locus YMR263W, strain SAP30, hits give low values
[18] = locus YMR307W, strain GAS1, hits give low values
[19] = locus YNL153C, strain GIM3, hits give low values
[20] = locus YNL298W, strain CLA4 (second series), hits give low values
[21] = locus YNL322C, strain KRE1, hits give low values
[22] = locus YNR030W, strain Alg12, hits give low values
[23] = locus YPL055C, strain LGE1, hits give low values
[24] = locus YPL241C, strain CIN2, hits give low values
[25] = locus YPR135W, strain CTF4, hits give low values

Measured: normalized growth

Ic1ccc(I)s1
inactive: [1] 1.03 | [2] 1 | locus YCL061C, strain MRC1, hits give low values 1.03 | [3] 1.01 | [4] 1.02 | [5] 1.04 | [6] 1.02 | [7] 1.22 | [8] 1 | locus YJL187C, strain SWE1, hits give low values 1.01 | [9] 1.04 | [10] 1.02 | locus YKL190W, strain CNB1, hits give low values 1.01 | [11] 1.18 | [12] 0.999 | [13] 1.01 | [14] 1.16 | [15] 1.02 | [16] 1.01 | [17] 1 | [18] 1.12 | locus YNL128W, strain TEP1, hits give low values 1 | [19] 1.01 | [20] 1.04 | [21] 1.01 | [22] 1.04 | [23] 1.03 | [24] 1.06 | [25] 1.11

O=C1O/C(=C/Br)CCC1c1cccc2ccccc12 (stereo unspecified)
active: [19] 0.6 | locus YNL175C, strain NOP13, hits give low values 0.61 | locus YNL224C, strain SQS1, hits give low values 0.771 | locus YOR083W, strain WHI5 (second series), hits give low values 0.775
inactive: [1] 0.952 | locus YAL040C, strain CLN3, hits give low values 1 | locus YER002W, strain NOP16, hits give low values 1.01 | [17] 0.989 | locus YNL197C, strain WHI3, hits give low values 0.947 | [23] 0.922 | [24] 0.998

COc1cccc(OC)c1C(C)(O)C(OC)OC (stereo unspecified)
inactive: [1] 0.996 | [2] 0.989 | [3] 0.999 | [4] 1.02 | [5] 1.01 | [6] 1 | [7] 1.05 | [8] 1.03 | [9] 1.01 | [10] 1 | [11] 1.02 | [12] 1.02 | [13] 1.03 | [14] 1.01 | [15] 0.997 | [16] 1 | [17] 0.941 | [18] 0.98 | [19] 0.994 | [20] 1.05 | [21] 1.01 | [22] 1.02 | [23] 1.03 | [24] 1.02 | [25] 1.09

O=C(N/C=C/c1ccsc1)Nc1cc(C(F)(F)F)cc(C(F)(F)F)c1
active: locus YDL214C, strain PRR2, hits give low values 0.643 | locus YDR477W, strain SNF1, hits give low values 0.61 | locus YER123W, strain YCK3, hits give low values 0.44 | locus YER133W, strain GLC7, hits give low values 0.63 | locus YFR019W, strain FAB1, hits give low values 0.639 | locus YGR040W, strain KSS1, hits give low values 0.613 | locus YGR052W, strain FMP48, hits give low values 0.33 | locus YGR092W, strain DBF2, hits give low values 0.254 | [7] 0.426 | locus YHR079C, strain IRE1, hits give low values 0.457 | locus YHR082C, strain KSP1, hits give low values 0.393 | locus YHR205W, strain SCH9, hits give low values 0.516 | locus YJL095W, strain BCK1, hits give low values 0.505 | locus YJL157C, strain FAR1, hits give low values 0.676 | locus YJR066W, strain TOR1 (second series), hits give low values 0.507 | locus YKL048C, strain ELM1, hits give low values 0.726 | locus YKL067W, strain YNK1, hits give low values 0.587 | locus YKL101W, strain HSL1, hits give low values 0.387 | locus YKL203C, strain TOR2, hits give low values 0.58 | locus YLR113W, strain HOG1, hits give low values 0.315 | locus YLR133W, strain CKI1, hits give low values 0.597 | locus YLR403W, strain SFP1, hits give low values 0.444 | locus YML070W, strain DAK1, hits give low values 0.361 | locus YMR205C, strain PFK2 (second series), hits give low values 0.672 | locus YNL020C, strain ARK1, hits give low values 0.541 | locus YNL183C, strain NPR1, hits give low values 0.309 | locus YNL307C, strain MCK1 (second series), hits give low values 0.41 | locus YOL136C, strain PFK27, hits give low values 0.555 | locus YOR231W, strain MKK1, hits give low values 0.507 | locus YPL031C, strain PHO85, hits give low values 0.417 | locus YPL153C, strain RAD53, hits give low values 0.345 | locus YPL204W, strain HRR25, hits give low values 0.434 | locus YPL256C, strain CLN2, hits give low values 0.444
inactive: locus YAR019C, strain CDC15, hits give low values 0.968 | locus YBL105C, strain PKC1, hits give low values 0.967 | locus YBR135W, strain CKS1, hits give low values 0.974 | locus YBR136W, strain MEC1, hits give low values 0.989 | locus YBR160W, strain CDC28, hits give low values 0.976 | locus YDL017W, strain CDC7, hits give low values 0.98 | locus YDL028C, strain MPS1, hits give low values 0.979 | [3] 0.995 | locus YDL108W, strain KIN28, hits give low values 0.987 | locus YDL132W, strain cdc53, hits give low values 0.983 | locus YDR052C, strain DBF4, hits give low values 0.98 | locus YDR054C, strain cdc34, hits give low values 0.958 | locus YDR226W, strain ADK1, hits give low values 0.98 | locus YFL009W, strain cdc4, hits give low values 0.977 | locus YFL029C, strain CAK1, hits give low values 0.98 | locus YFR003C, strain YPI1, hits give low values 0.979 | locus YFR028C, strain CDC14, hits give low values 0.97 | locus YIL147C, strain SLN1, hits give low values 0.981 | locus YJL128C, strain PBS2, hits give low values 0.873 | locus YJR016C, strain ILV3, hits give low values 0.977 | locus YJR066W, strain TOR1, hits give low values 0.507 | locus YKL193C, strain SDS22, hits give low values 0.979 | locus YMR001C, strain CDC5, hits give low values 0.976 | locus YMR277W, strain FCP1, hits give low values 0.966 | locus YNL006W, strain LST8, hits give low values 0.979 | locus YNL161W, strain CBK1, hits give low values 0.976 | locus YNL207W, strain RIO2, hits give low values 0.976 | locus YNL222W, strain SSU72, hits give low values 0.974 | locus YOL078W, strain AVO1, hits give low values 0.984 | locus YOR061W, strain CKA2, hits give low values 0.726 | locus YOR119C, strain RIO1, hits give low values 0.719 | locus YOR329C, strain SCD5, hits give low values 0.981 | locus YPL209C, strain IPL1, hits give low values 0.968 | locus YPR025C, strain CCL1, hits give low values 0.98 | locus YPR106W, strain ISR1, hits give low values 0.971 | locus YPR111W, strain DBF20, hits give low values 0.958 | strain NNK1, hits give low values 0.969 | strain TSCII, hits give low values 0.973
